The nature of this assay: cell-free HIV fusion peptide-binding blockers – biochemical, uHTS, fluorescence dequenching, primary screen (AID 1986). The conditions noted are these: 30 min, stronger effect = higher value.
The mark [1] stands for this setting: measured here: repeat confirmation average inhibition, at 18.6 µM.

Usually inhibition stands for the relative decrease from the control value, in per cent.

Out of some 290,000 compounds screened, about 890 (0.31%) were called active. Cut-off read from the data, not from the text of the source: active = inhibition mostly above about 52% (no sharp cut-off); inactive = mostly below about 76%. For the sample, actives were picked, then their nearest neighbours and some compounds at random.

On to `COc1ccc(CNC(=O)[C@@H](NC(=O)C2CCN(C(=O)[C@@H](N)Cc3ccccc3)CC2)C(C)C)cc1`, for which the inhibition (at 20 µM) was -1.9% (inactive).
Still for that read-out and setting: the figure for `CC(C)(C)C(=O)Nc1cccc(-c2nc3ccccc3[nH]2)c1` is 1.3% (inactive).
Turning to `O=C(Nc1cccc(C(F)(F)F)c1)/C(=C/c1ccco1)NC(=O)c1cccs1`, the inhibition (at 20 µM) is 15.1% (inactive).
For `Cc1ccc(N=Cc2c(O)n(-c3nccs3)c(=O)c3ccccc23)c(C)c1`, the inhibition is 75.3% (active) (at 20 µM) and 103% under setting [1].
With `Cc1cccc(NC(=O)CN2C(=O)N/C(=C\c3ccc(-c4cccc(C(=O)O)c4)o3)C2=O)c1`, the inhibition (at 20 µM) is 40.3% (inactive).
Regarding `COc1ccc2nc(Nc3sc4c(c3C(N)=O)CCCC4)sc2c1`, the inhibition (at 20 µM) is 17.5% (inactive).
For the compound `Cc1ccc(NC(=O)c2ccc3nsnc3c2)c(Cl)c1`, the inhibition (at 20 µM) is 1.6% (inactive).
Same read-out and setting: the figure for `O=S(=O)(NCc1ccccc1F)NCc1ccccc1F` is -1.9% (inactive); for `COc1ccc(CN2CSC(=S)N(Cc3ccc(OC)cc3)C2)cc1` it is -1.4% (inactive).
Same read-out and setting: the value for `CN(c1ccccc1)c1ccc(/C=C(\CCC(=O)O)c2nc3ccccc3s2)cc1[N+](=O)[O-]` was 65% (active); that for `O=C(NCc1ccccc1)NC(=O)c1ccc(Cl)cc1` was 2.8% (inactive).
Turning to `C=CCOC(=O)c1cc(-c2ccc(/C=C3\C(=O)NC(=O)C(C#N)=C3C)o2)ccc1Cl`, the inhibition (at 20 µM) was -2.1% (inactive).
On the same count and under the same terms, the figure for `O=C(CCN1CCc2ccccc2C1)c1ccc2c(c1)OCCO2` is 1.4% (inactive).
The same measure, in the same setting: the value for `CC(Oc1ccccc1)C(=O)Nc1oc(-c2ccco2)c(-c2ccco2)c1C#N` (configuration not stated) was 76.1% (active).
On the same count and under the same terms, the figure for `Cc1c(C(=O)O)sc2nc(/C=C/c3cccc(F)c3)[nH]c(=O)c12` is 27.7% (inactive); for `CN(/C=C/C(=C/C=[N+](C)c1ccccc1)OCCCS(=O)(=O)[O-])c1ccccc1` it is 71.6% (active); for `O=c1c2cn[nH]c2[nH]c(=S)n1-c1ccccc1` it is 1.4% (inactive).
For the compound `Cn1cc(/C=C2\SC(=S)N(NC(=O)c3ccccc3)C2=O)c2ccccc21`, the inhibition by setting is: (at 20 µM) 122% (inactive); under setting [1], 17.7%.
Consider `O=C1NC(=Nc2ccccc2Cl)S/C1=C\c1cccc([N+](=O)[O-])c1`, for which the inhibition (at 20 µM) is 75.6% (inactive) and the inhibition under setting [1] came to 29.4%.
With `O=C(Nc1sc2c(c1C(=O)O)CCCC2)C(=O)N1CCOCC1`, the inhibition (at 20 µM) is 2.6% (inactive).
Take `O=C(Oc1ccc2c(c1)O/C(=C\c1ccncc1)C2=O)c1ccccc1`: the inhibition is 86.3% (inactive) (at 20 µM) and 3% under setting [1].
For `Cn1c(=O)c2[nH]c(Nc3ccccc3)nc2n(C)c1=O`, under “at 20 µM”, the inhibition is -0.7% (inactive).
Still for that read-out and setting: the value for `Cc1ccc2nc(N/C(=N/S(=O)(=O)c3cccs3)c3ccccc3Cl)sc2c1` was 69.2% (active); that for `CCC(C)(C)NC(=O)CN(C(=O)C(=O)Nc1ccc2c(c1)OCCO2)N1CCOCC1` was 1.2% (inactive); that for `CCOC1OC2C(CO)OC(n3cnc4c(N)ncnc43)C2O1` (configuration not stated) was 1.6% (inactive).
The same measure, in the same setting: the value for `O=C(O)Cn1cc(/C=N/NC(=O)c2cc3cc(Br)ccc3o2)c2ccccc21` was 29.5% (inactive); that for `CCCN(C(=O)COc1ccc(Cl)cc1Cl)c1c(N)n(Cc2ccccc2)c(=O)[nH]c1=O` was 5.9% (inactive); that for `Cc1ccc(-n2c3c(cc(C(=O)NC4CCSC4=O)c2=O)C(=O)CCC3)cc1` (configuration not stated) was -1.5% (inactive).
As to `CCOCCCNc1nc2c(C)cccn2c(=O)c1/C=C1\SC(=S)N(CC(C)C)C1=O`, the inhibition was 58.9% (active) (at 20 µM) and 63.6% under setting [1].
As to `Cc1cc2nc(-c3ccc(SCc4ccc(C(=O)O)cc4)nc3)[nH]c2cc1C`, the inhibition (at 20 µM) is 56.9% (active).
Same read-out and setting: the value for `CC1=CSC2=NC(=O)/C(=C\c3cccn3-c3ccc([N+](=O)[O-])cc3)C(=N)N12` was 0.3% (inactive); that for `Cc1ccc(C2C(C#N)=C(N)SC(N)=C2C#N)c(C)c1` was -3.6% (inactive); that for `CC1CCN(S(=O)C23CC4CC(CC(C4)C2)C3)CC1` (configuration not stated) was 1.3% (inactive).
Take `CCCCOC(=O)c1ccc(N=Nc2c(C)c(C#N)c(O)[nH]c2=O)cc1`: the inhibition is 77.6% (active) (at 20 µM) and 93.8% under setting [1].
Take `COc1cccc(NC(=O)Cc2c(O)c3ccccc3[nH]c2=O)c1`: under “at 20 µM”, the inhibition is -2.3% (inactive).
Still for that read-out and setting: the figure for `COc1ccccc1NC(=O)C(C)OC(=O)C1CC(=O)N(c2ccc3c(c2)OCCO3)C1` (configuration not stated) is 1.1% (inactive); for `CN(C)c1ncc(/C=C2/C(=O)NC(=S)N(C3CCCCC3)C2=O)cn1` it is 32.3% (inactive).
Same read-out and setting: the figure for `COc1ccc(NC(=O)c2ccccc2OCc2c(C)noc2C)cc1OC` is 2.3% (inactive).
As for `COc1ccccc1/C=C/C=C1N=C(/C=C/c2ccc(Cl)cc2)OC/1=O`, the inhibition by setting is: (at 20 µM) 56.4% (inactive); under setting [1], -0.4%.
For `O=C(O)CN1C(=O)/C(=C\c2ccccc2OCc2ccc(F)cc2)SC1=S`, in that order: 60.3% (inactive) and 36.9%.
Regarding `Cc1ccc(Cn2c(/C=C/c3ccco3)nc3ccccc32)cc1`, the inhibition (at 20 µM) is 28.5% (inactive).
Still for that read-out and setting: the figure for `Cc1c(N2C(=O)/C(=C/c3ccccc3)SC2=S)c(=O)n(-c2ccccc2)n1C` is -4.2% (inactive); for `CCC(C)NC(=O)C1CCC(CNS(=O)(=O)c2ccccc2)CC1` (configuration not stated) it is -0.4% (inactive); for `Cc1cc(N2CCOCC2)n2nc(C(F)(F)F)c(-c3ccccc3)c2n1` it is 0.1% (inactive).
The same measure, in the same setting: the value for `Cc1cc(/C=C(/C#N)c2nc3ccccc3[nH]2)c(C)n1-c1ccccc1C(=O)O` was 9.7% (inactive).
The same measure, in the same setting: the figure for `CC1=NN(C(=O)c2ccccc2C)C(O)(c2ccc(Cl)cc2)C1` (configuration not stated) is -2.2% (inactive).
Take `CCOC(=O)c1c(O)c2ccccc2oc1=O`: the inhibition (at 20 µM) was -0.2% (inactive).
The same measure, in the same setting: the value for `O=C1NN(c2cccc(Br)c2)C(=O)/C1=C/c1ccc(-c2cc([N+](=O)[O-])ccc2O)o1` was 56.9% (active).
Take `COc1cc2c(cc1NC(=S)NC(=O)/C=C/c1ccco1)oc1ccccc12`: the inhibition (at 20 µM) is 67.5% (active).

Values taken from PubChem BioAssay AID1986 (Sanford-Burnham Center for Chemical Genomics, 2009).
